Experimental data taken from the supplement of paper PMC3334620.
Whole data set: some 33,000 sequences, median “E-score (-0.5 to 0.5)” near -0.017, cut for the highest 2% near 0.3. The entries come from a sample that favours the highest values as a whole.

What follows are sequences tested against T1, Sut1 (UniProt P53032) (assay: PBM E-score (8-mer binding enrichment) (E-score (-0.5 to 0.5)); higher = stronger / more preferred TF binding). Details: protein concentration: 200 nM; construct: GST-full length.
T1 sequence: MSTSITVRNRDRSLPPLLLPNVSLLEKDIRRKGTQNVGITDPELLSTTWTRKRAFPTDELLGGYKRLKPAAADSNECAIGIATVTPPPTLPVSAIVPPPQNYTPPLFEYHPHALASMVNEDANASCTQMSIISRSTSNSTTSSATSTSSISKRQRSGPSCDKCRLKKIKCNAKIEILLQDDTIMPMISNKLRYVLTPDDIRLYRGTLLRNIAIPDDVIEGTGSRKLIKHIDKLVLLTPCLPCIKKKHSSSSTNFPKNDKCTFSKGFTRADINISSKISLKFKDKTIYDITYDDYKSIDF
Experimental: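 Universal 'all 10-mer' protein binding microarrays (Agilent AMADID 015681) probed with GST-tagged S. cerevisiae TFs (full-length or DBD) made by in vitro transcription/translation (PURExpress), about 100-200 nM. Bound TF was detected with fluorescent anti-GST. Each ungapped 8-mer (which stands for itself and its reverse complement) is scored by the PBM enrichment score (E-score), a modified Wilcoxon-Mann-Whitney statistic from -0.5 to +0.5, computed with the Universal PBM Analysis Suite. Scale: above 0.35 generally sequence-specific binding.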

Row | Sequence | PBM E-score
1 | ATCACGGA | 0.402
2 | CGGAGACC | 0.315
3 | ACCATAAC | 0.0292
4 | CTAGCTAG | 0.132
5 | ATGGACTA | -0.0502
6 | CTCCGCCA | 0.171
7 | CAGTTTTA | 0.0952
8 | ATAACTCG | 0.149
9 | CGTCTTGA | 0.0919
10 | AGATTCAT | 0.0265
11 | ACGAGTGA | -0.115
12 | TACTGAGA | -0.055
13 | CATATTAA | 0.183
14 | CCGGAATA | 0.294
15 | GTTCCGAA | 0.267
16 | ACTATTTG | 0.252
17 | GCTCCGGA | 0.442
18 | CGCGACAG | -0.283
19 | CAAACTAA | 0.276
20 | TACTCGGA | 0.324
21 | AAAATAGA | 0.319
22 | AGATCGTC | -0.0781
23 | ATGCGGAG | 0.259
24 | ATGGCCTA | -0.0487
25 | AGCTGCAG | 0.0539

Row | Sequence | PBM E-score
26 | ATCTGCAG | 0.0906
27 | CCGATTGC | 0.109
28 | AATCCGTC | 0.0795
29 | AAGTCTAC | 0.004
30 | GCGCGTCA | -0.00075
31 | TAGAAGCA | -0.0194
32 | AACGGAAA | 0.327
33 | CCGAAAAG | 0.178
34 | CGGAGAAC | 0.33
35 | ACCGGACT | 0.485
36 | AGGAGCTC | -0.18
37 | CTACTATA | 0.281
38 | ATTGAAAA | 0.213
39 | AAAATTAC | 0.237
40 | CGTCGGAC | 0.247
41 | CAACCGGG | -0.129
42 | GGACTTAC | 0.352
43 | ATTACGGA | 0.353
44 | GCGTCCGA | -0.09
45 | AGCTCCGG | 0.466
46 | CTGGTAAA | 0.141
47 | ACTCACAG | 0.0594
48 | CCACGGAA | 0.178
49 | AGGGCCCG | -0.184
50 | CTCAGCGA | -0.204

Row | Sequence | PBM E-score
51 | CGAGAGCC | -0.161
52 | AGCCTACT | -0.134
53 | ACAGCGTG | -0.171
54 | CATATATG | 0.0281
55 | AAGACTTC | -0.196
56 | AGTGATTA | 0.0842
57 | AAGTTGCG | 0.108
58 | CCCGATCA | -0.133
59 | TATCGGAA | 0.26
60 | TCGGAACA | 0.303
61 | ATTTTATG | 0.13
62 | AGGAGATA | -0.155
63 | GTTGGTGA | -0.0399
64 | CAATTATA | 0.164
65 | CCCCGGGA | -0.0206
66 | CAATATAC | 0.144
67 | GCTCCCTA | -0.123
68 | CGATAAAA | 0.303
69 | GGGAGTCA | -0.126
70 | GTCCCAAC | -0.138
71 | ATCAACTC | -0.0768
72 | AGTTAAGA | 0.0414
73 | TAACCGCA | 0.0567
74 | ACAAATAT | 0.339
75 | AGCCGGCG | -0.0364

Row | Sequence | PBM E-score
76 | GACGCAGC | -0.199
77 | CCAAGGAG | -0.0556
78 | CCCGGAGG | 0.0148
79 | CTAGCCTC | -0.268
80 | CACACGGA | 0.12
81 | CTTTCCGA | 0.226
82 | GAAATCCC | -0.0066
83 | GCTCTACA | -0.121
84 | CCTTCAGA | -0.0889
85 | CTAACCTA | 0.0178
86 | GGCTCATA | -0.0389
87 | TGAAAGCA | 0.148
88 | AATTAAAG | 0.198
89 | GGACGGAC | 0.285
90 | AAGAGATC | -0.168
91 | AAATGATC | 0.105
92 | ATCCGGCA | -0.166
93 | CATACCTC | -0.0271
94 | TACTTATA | 0.151
95 | CTTGAATA | 0.0931
96 | ACTCCGCC | 0.438
97 | GTTTCCAA | 0.0451
98 | GTAATTTA | 0.221
99 | ATATGAGG | -0.0891
100 | GCCCGGAA | 0.244

Row | Sequence | PBM E-score
101 | AACAAATT | 0.306
102 | CGGACATC | 0.406
103 | TACTAATA | 0.181
104 | CGCGAACG | -0.0292
105 | CGGAGCGC | 0.118
106 | ACCCCGAC | 0.273
107 | ACCGACAC | 0.0514
108 | GGACATCC | 0.0309
109 | AGCAGAAA | 0.175
110 | AGGCTCCG | 0.357
111 | GTATACAC | -0.0284
112 | CTGCGGAA | -0.0948
113 | AACCCGTA | -0.0786
114 | AGACTCTG | -0.137
115 | GCATCAAA | 0.14
116 | GCTCCAGA | -0.199
117 | CAATTTTA | 0.234
118 | ACCCGCCT | -0.184
119 | CAAATTAA | 0.189
120 | CGTACTCC | 0.348
121 | GCTTCGTA | 0.0454
122 | GGCAAACA | -0.119
123 | CCAGTAGA | -0.112
124 | CATGTCCC | -0.1
125 | ACAGGAGA | -0.137

Row | Sequence | PBM E-score
126 | GGGAATAA | 0.233
127 | CTCCGGAG | 0.487
128 | AATCTGTC | 0.133
129 | GATTGAAC | 0.00278
130 | ACCAACAG | -0.297
131 | AATTGCAG | 0.0512
132 | CTGAGATC | -0.209
133 | AAGGAGTG | -0.0821
134 | CGTCCTTA | -0.176
135 | CCTATCGC | -0.115
136 | CAAATTCA | 0.0268
137 | AAATAATG | 0.297
138 | AATACTCC | 0.199
139 | CTCCGATA | 0.432
140 | AATGTCCT | -0.0934
141 | CAGTTTGG | -0.198
142 | ACACGGAG | 0.409
143 | CACAGCAC | -0.205
144 | AGGGGTTC | -0.181
145 | ATAAATTA | 0.326
146 | GCGGACAA | 0.23
147 | ATCGGAAC | 0.14
148 | GCACCGGA | 0.338
149 | TCCAGAGA | -0.187
150 | GTGATAAA | 0.0786

Row | Sequence | PBM E-score
151 | CTAATATA | 0.225
152 | ACACCGGT | 0.0191
153 | TAACTTAA | 0.246
154 | TCCTCCGA | 0.0213
155 | CAGGCCTG | 0.0399
156 | ATATTTAA | 0.303
157 | ACGGACTC | 0.393
158 | CTTCGGCC | -0.00176
159 | CTCCGAAC | 0.468
160 | TAGTGCGA | -0.0645
161 | AGGTTAGG | -0.0421
162 | TTCGCAAA | 0.303
163 | ATAAATAA | 0.321
164 | GTTTATTA | 0.302
165 | TAGTTATA | 0.318
166 | GCATATCC | -0.196
167 | ATACGGGC | -0.126
168 | CAATCAGG | -0.167
169 | AAGTGAGC | -0.0565
170 | TAAATAAA | 0.247
171 | ACTGTCAA | -0.099
172 | AGACGAGG | -0.182
173 | TAAAATTA | 0.34
174 | ACCTCCGG | 0.322
175 | GCGGCCGA | -0.139

Row | Sequence | PBM E-score
176 | CGACGAAA | 0.0757
177 | GAATATGC | 0.0981
178 | AAACTAAC | 0.27
179 | GCAGGGAA | 0.0261
180 | CCGCACGC | -0.237
181 | GATGAAGC | -0.0232
182 | GACTCGCA | -0.0641
183 | AGATTGAG | 0.0927
184 | AATCTCCC | -0.268
185 | CTGATTTC | 0.0415
186 | AGCGGACT | 0.406
187 | TATCTCGA | 0.108
188 | CTAAATTA | 0.24
189 | AGAGTTTA | 0.27
190 | AGACTTAC | -0.0551
191 | ATAAGTCC | 0.317
192 | AGATCATA | 0.155
193 | CCGGAGCC | 0.396
194 | ATTTGCAG | 0.0722
195 | AGTCCGAT | 0.486
196 | ATCCGATC | 0.18
197 | AAAATTAT | 0.351
198 | CTCGGACA | 0.354
199 | AACAGAGA | -0.0653
200 | GTCGGACA | 0.271

Row | Sequence | PBM E-score
201 | GAAAACAA | 0.184
202 | GTCATACA | 0.226
203 | CTCTCAGA | -0.139
204 | TAAATAGA | 0.0796
205 | AGAGTTAC | -0.117
206 | AACCGGAA | 0.229
207 | GCAAGAGA | -0.196
208 | GCCCCGAA | 0.184
209 | AATTGGAT | 0.131
210 | ACCTCGGA | 0.404
211 | AGCCCGGG | 0.0766
212 | CGACCTGA | -0.184
213 | GAGCCGGA | 0.254
214 | CTAGCGCA | -0.174
215 | CCGGGCCG | 0.155
216 | AAAATTAG | 0.155
217 | ATTATAAT | 0.378
218 | ACCTGTTC | -0.081
219 | GGTCGAAA | -0.14
220 | AGCTCAAG | -0.092
221 | GAGGACTA | 0.0368
222 | ATTAAAGA | 0.311
223 | AAGTCCCT | -0.131
